Design in all cases: scale not given: direction of the effect not stated beside the values
In experiment [1] the target is Protein translocase subunit SecA (Escherichia coli (strain K12)) (UniProt P10408). Put plainly: Assay to Identify E. coli SecA ATPase Inhibitors. The format is functional. The note with it: 30 µM.
Experiment [2] has as its target T1, Ubiquitin-activating enzyme e1, putative (Leishmania donovani (strain BPK282A1)) (UniProt E9BSI1).
T1 sequence (whole entry): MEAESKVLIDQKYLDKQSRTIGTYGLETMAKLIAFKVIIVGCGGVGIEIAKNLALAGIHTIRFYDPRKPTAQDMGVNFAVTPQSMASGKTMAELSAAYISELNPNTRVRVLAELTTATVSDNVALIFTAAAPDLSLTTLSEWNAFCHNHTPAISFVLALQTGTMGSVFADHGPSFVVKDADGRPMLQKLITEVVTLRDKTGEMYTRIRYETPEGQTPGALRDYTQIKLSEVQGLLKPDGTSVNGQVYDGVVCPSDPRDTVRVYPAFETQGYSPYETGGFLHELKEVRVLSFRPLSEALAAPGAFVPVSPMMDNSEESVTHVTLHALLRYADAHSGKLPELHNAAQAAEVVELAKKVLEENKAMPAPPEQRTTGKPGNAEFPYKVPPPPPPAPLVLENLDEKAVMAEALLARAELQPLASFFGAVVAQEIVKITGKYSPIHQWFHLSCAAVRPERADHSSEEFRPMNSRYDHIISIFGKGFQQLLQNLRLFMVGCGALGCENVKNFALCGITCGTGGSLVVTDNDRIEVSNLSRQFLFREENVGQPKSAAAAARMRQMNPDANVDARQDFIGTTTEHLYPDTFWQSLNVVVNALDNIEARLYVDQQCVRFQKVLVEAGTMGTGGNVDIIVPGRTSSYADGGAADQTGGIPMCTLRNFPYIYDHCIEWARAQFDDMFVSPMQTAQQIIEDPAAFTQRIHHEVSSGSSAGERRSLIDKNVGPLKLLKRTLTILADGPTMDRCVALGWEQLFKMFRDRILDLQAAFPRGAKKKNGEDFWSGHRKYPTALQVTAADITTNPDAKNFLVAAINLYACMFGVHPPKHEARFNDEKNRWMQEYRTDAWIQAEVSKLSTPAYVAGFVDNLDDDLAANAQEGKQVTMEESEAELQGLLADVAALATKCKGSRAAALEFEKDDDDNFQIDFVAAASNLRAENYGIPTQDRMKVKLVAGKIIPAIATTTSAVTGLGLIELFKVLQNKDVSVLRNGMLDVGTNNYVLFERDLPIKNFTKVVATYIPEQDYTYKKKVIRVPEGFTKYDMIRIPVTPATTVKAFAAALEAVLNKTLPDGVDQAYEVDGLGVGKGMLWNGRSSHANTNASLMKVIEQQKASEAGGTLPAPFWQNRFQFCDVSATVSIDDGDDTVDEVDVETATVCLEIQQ
The experiment is described as follows: Leishmania donovani Ubiquitin Activating Enzyme (LdE1). The format is functional. The following applies: 30 µM.

Experiment [3] deals with Sialic acid-binding Ig-like lectin 9 (Homo sapiens) (UniProt Q9Y336). The experiment is described as follows: Hs-Siglec9 ALPHAscreen SOP 20170721. The following applies: 10 µM.
Sialic acid-binding Ig-like lectin 9 (Homo sapiens), sequence (Q9Y336 whole entry): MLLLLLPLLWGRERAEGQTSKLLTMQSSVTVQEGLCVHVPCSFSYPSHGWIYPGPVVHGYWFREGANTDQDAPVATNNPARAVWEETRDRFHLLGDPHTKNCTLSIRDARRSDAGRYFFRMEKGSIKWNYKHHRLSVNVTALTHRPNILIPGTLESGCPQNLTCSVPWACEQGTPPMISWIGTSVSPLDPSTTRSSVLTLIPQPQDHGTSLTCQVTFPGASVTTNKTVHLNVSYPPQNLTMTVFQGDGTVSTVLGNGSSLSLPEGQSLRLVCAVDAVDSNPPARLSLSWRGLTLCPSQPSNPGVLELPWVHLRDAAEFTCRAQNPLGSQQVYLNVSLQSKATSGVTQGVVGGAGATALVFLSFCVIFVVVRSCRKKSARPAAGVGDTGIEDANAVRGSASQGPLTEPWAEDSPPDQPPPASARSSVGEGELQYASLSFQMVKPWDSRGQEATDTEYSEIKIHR
In a further experiment the test system is Trypanosoma cruzi. The experiment is described as follows: Trypanosoma cruzi phosphomannomutase and mannose-1-phosphate guanylyltransferase assay. The following applies: 10 µM. The format is functional.
The target in experiment [4] is T2, Arginase-2, mitochondrial (Homo sapiens) (UniProt P78540).
T2 sequence (whole entry): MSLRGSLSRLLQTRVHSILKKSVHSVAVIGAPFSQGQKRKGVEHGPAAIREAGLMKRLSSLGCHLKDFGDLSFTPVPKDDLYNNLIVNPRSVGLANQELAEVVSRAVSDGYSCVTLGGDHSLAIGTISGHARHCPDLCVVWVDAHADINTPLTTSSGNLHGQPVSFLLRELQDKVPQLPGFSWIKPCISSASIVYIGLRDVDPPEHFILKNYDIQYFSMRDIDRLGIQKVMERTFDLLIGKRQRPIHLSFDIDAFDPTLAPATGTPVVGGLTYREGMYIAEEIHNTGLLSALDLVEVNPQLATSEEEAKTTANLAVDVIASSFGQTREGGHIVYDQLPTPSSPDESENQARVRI
The experiment is described as follows: in vitro enzyme assay to detect the production of urea directly proportional to the activity of Arginase II. Also: in the data most compounds retested in dose-response had high values. The format is functional. The note with it: 33.3 µM.

Experiment [5] concerns the target T3, Proteasome subunit beta (Trypanosoma cruzi) (UniProt O96673).
T3 sequence (whole entry): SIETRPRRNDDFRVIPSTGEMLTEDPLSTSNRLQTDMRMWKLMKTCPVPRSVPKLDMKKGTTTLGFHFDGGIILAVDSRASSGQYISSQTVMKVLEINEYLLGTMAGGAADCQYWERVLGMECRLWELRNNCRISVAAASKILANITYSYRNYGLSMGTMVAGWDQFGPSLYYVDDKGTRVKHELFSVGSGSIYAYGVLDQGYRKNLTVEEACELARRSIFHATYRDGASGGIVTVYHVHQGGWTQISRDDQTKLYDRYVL
Put plainly: Trypanosoma cruzi proteasome chymotrypsin-like activity (TcProtChymo) assay. Also: in the data most compounds retested in dose-response had high values. The format is functional. The following applies: 9.37 µM.

Another experiment is filed under the species Homo sapiens. Put plainly: To identify inhibition of the IFN signalling (Jak-Stat) pathway via expression of an eGFP reporter gene under the control of an IFN-stimulated response element (ISRE) containing MxA promoter. The format is functional. The note with it: 30 µM.
Experiment [6] concerns the target T4, Tyrosyl-tRNA synthetase, putative (Trypanosoma cruzi (strain CL Brener)) (UniProt Q4DSP6).
T4 sequence (whole entry): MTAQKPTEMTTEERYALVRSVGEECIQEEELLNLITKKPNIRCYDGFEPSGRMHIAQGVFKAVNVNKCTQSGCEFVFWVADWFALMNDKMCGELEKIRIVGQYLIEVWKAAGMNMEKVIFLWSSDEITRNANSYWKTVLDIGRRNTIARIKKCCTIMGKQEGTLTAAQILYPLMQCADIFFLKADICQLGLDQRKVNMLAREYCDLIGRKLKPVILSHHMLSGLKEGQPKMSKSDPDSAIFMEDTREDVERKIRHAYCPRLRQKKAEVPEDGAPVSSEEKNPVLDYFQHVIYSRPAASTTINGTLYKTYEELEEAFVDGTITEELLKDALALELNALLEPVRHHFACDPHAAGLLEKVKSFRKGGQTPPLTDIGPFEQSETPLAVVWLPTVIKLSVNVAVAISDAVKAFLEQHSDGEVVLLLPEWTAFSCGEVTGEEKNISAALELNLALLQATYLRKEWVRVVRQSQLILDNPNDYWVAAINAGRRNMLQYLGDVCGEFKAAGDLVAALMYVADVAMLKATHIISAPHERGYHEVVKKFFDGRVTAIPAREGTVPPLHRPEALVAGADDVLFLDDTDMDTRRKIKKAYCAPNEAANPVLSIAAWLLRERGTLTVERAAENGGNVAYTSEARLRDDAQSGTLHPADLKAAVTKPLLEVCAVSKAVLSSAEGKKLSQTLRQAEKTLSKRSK
The experiment is described as follows: Trypanosoma cruzi tyrosyl tRNA synthetase (TcYRS) _High Tyrosine SOP. Also: in the data most compounds retested in dose-response had high values. In kind it is functional. The following applies: 30 µM.

Experiment [7] has as its target T4, Tyrosyl-tRNA synthetase, putative (Trypanosoma cruzi (strain CL Brener)). Put plainly: Trypanosoma cruzi tyrosyl tRNA synthetase (TcYRS) SOP. In kind it is functional. The following applies: 30 µM.
In experiment [8] the target is Chromo domain-containing protein 1 (Saccharomyces cerevisiae (strain ATCC 204508 / S288c) (Baker's yeast)) (UniProt P32657). The experiment is described as follows: ScCHD-1 Enzyme Inhibition Assay. Also: in the data most compounds retested in dose-response had high values. In kind it is functional. The following applies: 30 µM.
Chromo domain-containing protein 1 (Saccharomyces cerevisiae (strain ATCC 204508 / S288c) (Baker's yeast)), sequence (P32657 whole entry, the tested form may be a part): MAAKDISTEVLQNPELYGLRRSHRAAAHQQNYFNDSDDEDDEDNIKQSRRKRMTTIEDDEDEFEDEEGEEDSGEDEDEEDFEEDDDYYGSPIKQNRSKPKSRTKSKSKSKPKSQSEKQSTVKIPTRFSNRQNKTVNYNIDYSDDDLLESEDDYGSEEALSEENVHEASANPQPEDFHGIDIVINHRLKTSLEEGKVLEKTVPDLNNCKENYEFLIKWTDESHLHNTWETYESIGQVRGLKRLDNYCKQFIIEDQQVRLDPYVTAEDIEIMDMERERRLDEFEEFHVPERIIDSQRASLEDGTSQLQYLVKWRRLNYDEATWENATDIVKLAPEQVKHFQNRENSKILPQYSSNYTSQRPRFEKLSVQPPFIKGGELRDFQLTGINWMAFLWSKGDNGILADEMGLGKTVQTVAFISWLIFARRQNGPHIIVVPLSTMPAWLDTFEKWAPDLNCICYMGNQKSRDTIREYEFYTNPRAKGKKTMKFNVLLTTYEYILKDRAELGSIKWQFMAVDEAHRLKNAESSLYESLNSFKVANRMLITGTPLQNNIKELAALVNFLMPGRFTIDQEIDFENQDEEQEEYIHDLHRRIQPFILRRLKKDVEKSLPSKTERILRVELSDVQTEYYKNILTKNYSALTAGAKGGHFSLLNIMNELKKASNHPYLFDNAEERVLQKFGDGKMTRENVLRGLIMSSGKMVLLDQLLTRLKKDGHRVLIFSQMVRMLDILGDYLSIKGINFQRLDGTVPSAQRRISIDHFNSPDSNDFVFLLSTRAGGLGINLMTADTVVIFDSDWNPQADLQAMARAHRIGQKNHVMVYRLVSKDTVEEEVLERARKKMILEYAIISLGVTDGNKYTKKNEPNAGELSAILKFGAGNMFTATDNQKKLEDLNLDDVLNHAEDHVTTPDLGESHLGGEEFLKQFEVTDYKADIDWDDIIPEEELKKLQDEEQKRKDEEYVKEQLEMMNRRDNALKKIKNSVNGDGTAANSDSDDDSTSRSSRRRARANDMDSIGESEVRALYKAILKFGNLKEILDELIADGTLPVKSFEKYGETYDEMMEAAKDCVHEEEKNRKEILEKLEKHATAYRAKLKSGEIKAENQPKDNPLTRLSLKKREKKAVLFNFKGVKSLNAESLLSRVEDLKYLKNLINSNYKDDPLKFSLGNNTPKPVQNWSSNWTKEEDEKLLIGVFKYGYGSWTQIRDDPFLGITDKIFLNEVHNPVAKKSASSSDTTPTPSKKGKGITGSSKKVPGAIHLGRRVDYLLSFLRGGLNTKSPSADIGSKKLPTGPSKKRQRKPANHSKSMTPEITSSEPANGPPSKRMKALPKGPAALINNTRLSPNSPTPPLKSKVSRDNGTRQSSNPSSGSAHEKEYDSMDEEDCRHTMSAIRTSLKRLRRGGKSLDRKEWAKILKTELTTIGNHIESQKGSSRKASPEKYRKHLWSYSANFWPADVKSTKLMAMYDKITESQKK

For some assays here: Entries with a potency or affinity are not part of this list.

Protein translocase subunit SecA (Escherichia coli (strain K12)), sequence (P10408 whole entry): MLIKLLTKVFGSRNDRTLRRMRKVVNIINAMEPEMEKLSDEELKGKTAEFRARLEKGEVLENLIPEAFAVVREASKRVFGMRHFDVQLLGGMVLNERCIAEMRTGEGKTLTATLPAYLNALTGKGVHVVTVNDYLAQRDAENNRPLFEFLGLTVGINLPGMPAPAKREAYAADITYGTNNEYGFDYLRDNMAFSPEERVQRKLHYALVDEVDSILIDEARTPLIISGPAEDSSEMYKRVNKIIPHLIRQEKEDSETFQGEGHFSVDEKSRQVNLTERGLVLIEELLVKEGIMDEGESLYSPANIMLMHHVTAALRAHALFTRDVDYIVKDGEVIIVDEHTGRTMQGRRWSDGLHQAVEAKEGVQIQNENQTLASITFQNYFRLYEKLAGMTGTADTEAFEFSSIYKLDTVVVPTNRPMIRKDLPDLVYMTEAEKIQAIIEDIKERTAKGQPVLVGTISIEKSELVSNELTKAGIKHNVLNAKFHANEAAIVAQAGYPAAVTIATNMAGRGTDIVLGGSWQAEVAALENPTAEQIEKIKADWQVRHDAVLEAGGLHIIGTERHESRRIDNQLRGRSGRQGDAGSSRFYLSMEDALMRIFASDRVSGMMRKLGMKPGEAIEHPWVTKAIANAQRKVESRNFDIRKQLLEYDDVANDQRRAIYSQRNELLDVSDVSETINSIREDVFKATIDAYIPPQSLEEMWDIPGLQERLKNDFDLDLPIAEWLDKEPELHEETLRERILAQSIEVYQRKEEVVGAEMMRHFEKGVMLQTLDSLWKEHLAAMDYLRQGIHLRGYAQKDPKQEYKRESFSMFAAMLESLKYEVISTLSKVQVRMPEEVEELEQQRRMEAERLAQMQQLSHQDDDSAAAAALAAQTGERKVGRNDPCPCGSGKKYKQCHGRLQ

With `COCC1CC2(CCN(Cc3ccc(OC)cc3)CC2)CN1C(C)C` (stereo not given), the Percent Effect in experiment [1] is -6.15%; in [2], -9.09%; in experiment [3] it was -0.064%; with Trypanosoma cruzi, -1.66%; in experiment [4] it was -4.05%; in experiment [5], 0.0883%. Moreover, the Percent Effect in the experiment filed under Homo sapiens is -19.4%; in experiment [6], 0.526%; in [7] it was 2.56%; in experiment [8], 1.65%.

`Cc1ccc(F)cc1S(=O)(=O)NCc1cccnc1N(C)C`: the Percent Effect in experiment [1] was 2.25%; in experiment [2], 20.8%; in [3] it was -2.76%; in the experiment on Trypanosoma cruzi, -0.373%; in experiment [4] it was -5.53%; in experiment [5] it was 14.7%. The Percent Effect was 26.1% in the experiment listed under Homo sapiens, 7.84% in experiment [6], 21.2% in experiment [7] and -8.95% in experiment [8].

For `CN1CC(c2ccccc2)CC2(CCN(CC(=O)N(C)C)CC2)C1` (stereo not given), the Percent Effect in [1] was -6.25%; in [2], 5.41%; in experiment [3], 9.32%; with Trypanosoma cruzi it was 8.44%; in [4], -3.85%; in experiment [5] it was 9.42%. Further, the Percent Effect in the experiment listed under Homo sapiens is -25%; in experiment [6], 1.6%; in experiment [7] it was 17.1%; in [8] it was -2.37%.

On to `O=C(Cc1n[nH]c2ccccc12)N1CCC(Nc2cccnn2)CC1`, for which the Percent Effect in [1] is -6.35%; in experiment [2] it was 10.4%; in [3] it was 4.16%; in the experiment with Trypanosoma cruzi, 3.36%; in experiment [4], -7.58%; in experiment [5], 13.2%. The Percent Effect in the experiment listed under Homo sapiens was -4.05%; in experiment [6], 5.88%; in experiment [7], 11.8%; in [8], -9.11%.

With `COc1cccc(CN2CCCC3(CCN(C(=O)[C@H]4CCCO4)C3)C2)c1` (stereo not given in full), the Percent Effect in experiment [1] is -5.07%; in [2] it was 3.9%; in experiment [3], -0.211%; in the experiment on Trypanosoma cruzi it was -0.75%; in [4], 3.65%; in experiment [5], 4.55%. The Percent Effect in the experiment listed under Homo sapiens is 0.637%; in [6] it was 12.6%; in [7] it was 15%; in experiment [8] it was -10.7%.

Turning to `O=C1CC2(CCN(S(=O)(=O)c3cccs3)C2)CN1c1ccccc1` (stereo not given), the Percent Effect in experiment [1] is -4.36%; in experiment [2], 9.09%; in experiment [3], 0.409%; with Trypanosoma cruzi it was -2.81%; in [4], 3.65%; in experiment [5], 2.83%. The Percent Effect is 8.75% in the experiment listed under Homo sapiens, -1.93% in experiment [6], -2.5% in experiment [7] and -2.17% in [8].

Regarding `Cc1cc(C)n(C2CCCN(C(=O)c3c(C)c(C)n[nH]c3=O)C2)n1` (stereo not given), the Percent Effect in [1] was -1.62%; in experiment [2], 8%; in experiment [3], 4.21%; in the experiment with Trypanosoma cruzi, -4.62%; in experiment [4], 0.887%; in experiment [5] it was 4.16%. Further, the Percent Effect in the experiment listed under Homo sapiens was 17.4%; in experiment [6], 1.58%; in [7], 2.56%; in experiment [8] it was -4.78%.

On to `Cc1nn(C)c(N(C)C)c1CNCCNS(C)(=O)=O`, for which the Percent Effect is -1.65% in experiment [1]; 10.3% in [2]; -0.784% in [3]; 5.54% with Trypanosoma cruzi; 5.74% in experiment [4]; 9.3% in experiment [5]. The Percent Effect in the experiment listed under Homo sapiens is -6.32%; in experiment [6], 7.18%; in [7] it was 20.5%; in [8], -2.87%.

With `O=C(NCCC1=CCCCC1)C1CCCN(c2ccc3nncn3n2)C1` (stereo not given), the Percent Effect was -2.76% in [1]; 8.11% in experiment [2]; 3.56% in experiment [3]; -0.291% in the experiment with Trypanosoma cruzi; -9.44% in experiment [4]; 13.5% in experiment [5]. Besides, the Percent Effect in the experiment listed under Homo sapiens was -5.74%; in experiment [6] it was 3.72%; in experiment [7], 12.2%; in [8], -1.71%.

On to `COCCCN1CC2(CCCCN2C(=O)c2ccsc2)CC1=O` (stereo not given), for which the Percent Effect in experiment [1] amounted to 0.227%; in experiment [2], 3.9%; in [3], 1.99%; with Trypanosoma cruzi it was 2.44%; in [4] it was 1.83%; in experiment [5] it was 0.601%. Further, the Percent Effect turned out to be 15.2% in the experiment filed under Homo sapiens, 0% in experiment [6], 7.5% in experiment [7] and 2.21% in [8].

Turning to `CCn1ccnc1CN1CCN(CC(O)c2ccccc2)CC1` (stereo not given), the Percent Effect in [1] was -1.54%; in experiment [2] it was 2.56%; in [3] it was 2.88%; with Trypanosoma cruzi, -4.79%; in experiment [4] it was 4.51%; in [5], 6.91%. Besides, the Percent Effect is 10.2% in the experiment listed under Homo sapiens, 1.44% in [6], 6.02% in experiment [7] and -0.452% in [8].

The values above are taken from ChEMBL document CHEMBL3988442, “University of Dundee, Small-Polar-MMV Screening Library” (2021).
